# Experimental data: PubChem BioAssay (NCATS)
# Results filed as inconclusive are left out. A call without a number means that no potency is given here. Values without a mark were called inactive. The source made the active and inactive calls. Calls come from the whole dose curve; as a rule, active = well fitted curve in the direction sought with a large enough effect; inconclusive = small, poorly fitted or top-dose-only effect, or another doubt; inactive = no such curve, though single readings can be large; an effect the other way counts as inactive or inconclusive.
# How the values were obtained:
# [1] = NS1 protein of Zika virus - qHTS assay to identify small molecule inhibitors in human HEK 293 cells (AID 1347053); note: series mostly up to about 46 µM; nearly all actives have a fitted effect of over 55% in size
# Outline: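 HEK 293; 20 h pre-culture, 37 C/5% CO2; cpd 1 h pre-infection; ZIKV MR766, MOI = 0.5, 24 h, 37 C; TR-FRET NS1 readout (two anti-NS1 Abs); norm. to no-virus vs infected.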
# [2] = qHTS of pediatric cancer cell lines to identify multiple opportunities for drug repurposing: Primary screen for TC32 cells (AID 1347089); note: nearly all actives have a fitted effect of over 60% in size; note: potency is the fitted concentration of half-maximal effect
# Outline: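 TC32 cells, 500-1,000/well in growth medium, compound-treated 48 h at 37 °C; viability from CellTiter-Glo luminescence. Primary screen: MIPE 11-point (0.78 nM–46 µM final), NPC 8-point (0.59 nM–46 µM final); confirmatory at 11-point dilutions.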
# [3] = qHTS of pediatric cancer cell lines to identify multiple opportunities for drug repurposing: Primary screen for DAOY cells (AID 1347090); note: nearly all actives have a fitted effect of over 55% in size; note: potency is the fitted concentration of half-maximal effect
# Outline: (§1)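 Cell viability, CellTiter-Glo luminescence; 500-1,000 cells/well, 8- or 11-point titration, 48 h compound exposure at 37 degrees C, 5% CO2. Controls: DMSO neutral, bortezomib 2.3 µM final as positive.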
# [4] = qHTS of pediatric cancer cell lines to identify multiple opportunities for drug repurposing: Primary screen for SJ-GBM2 cells (AID 1347091); note: potency is the fitted concentration of half-maximal effect
# Outline: as §1
# [5] = qHTS of pediatric cancer cell lines to identify multiple opportunities for drug repurposing: Primary screen for A673 cells (AID 1347092); note: nearly all actives have a fitted effect of over 45% in size; note: potency is the fitted concentration of half-maximal effect
# Outline: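 A673 cells (500-1,000 cells/well) were treated 48 hours at 37 degrees C with compounds at 11-point (0.78 nM to 46 µM) or 8-point (0.59 nM to 46 µM) dilutions. Viability read by CellTiter-Glo luminescence; concentration-response curves fitted.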
# [6] = qHTS of pediatric cancer cell lines to identify multiple opportunities for drug repurposing: Primary screen for BT-37 cells (AID 1347094); note: potency is the fitted concentration of half-maximal effect
# Outline: (§2)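 Primary screen of approved and investigational compounds on cells in growth media at 37 degrees C, 5% CO2. MIPE set at 11-point and NPC set at 8-point dilutions; viability scored by ATP-based luminescence at 48 hours.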
# [7] = qHTS of pediatric cancer cell lines to identify multiple opportunities for drug repurposing: Primary screen for NB-EBc1 cells (AID 1347095); note: potency is the fitted concentration of half-maximal effect
# Outline: as §2
# [8] = qHTS of pediatric cancer cell lines to identify multiple opportunities for drug repurposing: Primary screen for U-2 OS cells (AID 1347096); note: nearly all actives have a fitted effect of over 50% in size
# Outline: (§3)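 Cells (500-1,000/well) rested 5 h, then received compounds for 48 h; metabolically active cells were measured by CellTiter-Glo luminescence. Final concentrations spanned up to 46 µM (MIPE, 11-point) or 0.59 nM-46 µM (NPC, 8-point) in primary screens, 11-point in follow-ups.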
# [9] = qHTS of pediatric cancer cell lines to identify multiple opportunities for drug repurposing: Primary screen for Saos-2 cells (AID 1347097); note: nearly all actives have a fitted effect of over 40% in size
# Outline: as §2
# [10] = qHTS of pediatric cancer cell lines to identify multiple opportunities for drug repurposing: Primary screen for SK-N-SH cells (AID 1347098); note: nearly all actives have a fitted effect of over 65% in size; note: potency is the fitted concentration of half-maximal effect
# Outline: as §3
# [11] = qHTS of pediatric cancer cell lines to identify multiple opportunities for drug repurposing: Primary screen for NB1643 cells (AID 1347099); note: nearly all actives have a fitted effect of over 50% in size; note: potency is the fitted concentration of half-maximal effect
# Outline: as §2
# [12] = qHTS of pediatric cancer cell lines to identify multiple opportunities for drug repurposing: Primary screen for LAN-5 cells (AID 1347100); note: potency is the fitted concentration of half-maximal effect
# Outline: as §3
# [13] = qHTS of pediatric cancer cell lines to identify multiple opportunities for drug repurposing: Primary screen for BT-12 cells (AID 1347101); note: nearly all actives have a fitted effect of over 25% in size; note: potency is the fitted concentration of half-maximal effect
# Outline: as §3
# [14] = qHTS of pediatric cancer cell lines to identify multiple opportunities for drug repurposing: Primary screen for Rh18 cells (AID 1347102); note: nearly all actives have a fitted effect of over 65% in size
# Outline: as §3
# [15] = qHTS of pediatric cancer cell lines to identify multiple opportunities for drug repurposing: Primary screen for OHS-50 cells (AID 1347103); note: nearly all actives have a fitted effect of over 40% in size; note: potency is the fitted concentration of half-maximal effect
# Outline: as §3
# [16] = qHTS of pediatric cancer cell lines to identify multiple opportunities for drug repurposing: Primary screen for SK-N-MC cells (AID 1347093); note: potency is the fitted concentration of half-maximal effect
# Outline: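 Metabolically active cells were quantified by ATP-dependent luminescence (CellTiter-Glo, 15 min at room temperature) following 48 h treatment. Cells had been plated at 500-1,000 per well and settled for 5 h beforehand.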
SMILES,Potency [1],Potency [2],Potency [3],Potency [4],Potency [5],Potency [6],Potency [7],Potency [8],Potency [9],Potency [10],Potency [11],Potency [12],Potency [13],Potency [14],Potency [15],Potency [16]
CC(C)[C@@H]1CC[C@@H](C)CC1=O,inactive,inactive,inactive,inactive,inactive,inactive,inactive,inactive,inactive,inactive,inactive,inactive,inactive,inactive,inactive,–
C/C=C/C=N/NC(=O)c1ccncc1,inactive,inactive,inactive,inactive,–,inactive,inactive,inactive,inactive,inactive,–,inactive,inactive,inactive,inactive,inactive
CCCCC(CC)CN1CN(CC(CC)CCCC)CC(C)(N)C1 (stereo not given),inactive,inactive,inactive,inactive,inactive,inactive,inactive,inactive,–,inactive,inactive,inactive,–,inactive,–,–
CN(Cc1ccc(C(C)(C)C)cc1)Cc1cccc2ccccc12,inactive,inactive,inactive,inactive,inactive,inactive,inactive,inactive,–,inactive,inactive,inactive,inactive,inactive,–,–
COc1cc(N)c(Cl)cc1C(=O)NC1CCN(Cc2ccccc2)CC1,inactive,inactive,inactive,inactive,–,inactive,inactive,inactive,inactive,–,inactive,inactive,inactive,inactive,–,inactive
CCOC(=O)[C@H](CCc1ccccc1)N[C@@H](C)C(=O)N1[C@H](C(=O)O)C[C@@H]2CCC[C@@H]21,inactive,inactive,inactive,inactive,inactive,inactive,inactive,inactive,inactive,inactive,inactive,inactive,inactive,inactive,inactive,–
C[C@H]1O[C@@H](O[C@H]2CC[C@@]3(C)[C@H](CC[C@@H]4[C@@H]3C[C@@H](O)[C@]3(C)[C@@H](C5=CC(=O)OC5)CC[C@]43O)C2)C[C@H](O)[C@@H]1O[C@H]1C[C@H](O)[C@H](O[C@H]2C[C@H](O)[C@H](O[C@@H]3O[C@H](CO)[C@@H](O)[C@H](O)[C@H]3O)[C@@H](C)O2)[C@@H](C)O1,inactive,374 nM (active),266 nM (active),84.1 nM (active),266 nM (active),123 nM (active),188 nM (active),–,–,386 nM (active),668 nM (active),237 nM (active),309 nM (active),–,219 nM (active),168 nM (active)
N#C/C(=C1\SCC(c2ccccc2Cl)S1)n1ccnc1 (stereo not given),inactive,inactive,inactive,–,inactive,inactive,inactive,inactive,inactive,inactive,inactive,inactive,inactive,inactive,–,inactive
C#C[C@]1(O)CC[C@H]2[C@@H]3[C@H](C)CC4=C(CCC(=O)C4)[C@H]3CC[C@@]21C,inactive,inactive,inactive,inactive,inactive,inactive,inactive,inactive,inactive,inactive,inactive,inactive,–,inactive,inactive,–
CCCc1ncc(C[n+]2ccccc2C)c(N)n1,inactive,inactive,inactive,–,inactive,inactive,inactive,inactive,inactive,inactive,inactive,inactive,inactive,inactive,inactive,inactive
CCN1CCCC(OC(=O)C(c2ccccc2)c2ccccc2)C1 (stereo not given),inactive,inactive,inactive,inactive,inactive,inactive,inactive,inactive,–,–,inactive,inactive,inactive,inactive,inactive,inactive
N[C@H](C(=O)O)[C@@H](O)c1ccc(O)c(O)c1,inactive,inactive,inactive,inactive,inactive,inactive,inactive,inactive,inactive,–,inactive,–,inactive,inactive,inactive,–
Cc1cc(C)cc(OCC2CNC(=O)O2)c1 (stereo not given),inactive,inactive,inactive,–,inactive,inactive,inactive,inactive,inactive,inactive,inactive,inactive,inactive,inactive,inactive,inactive
